In PubChem BioAssay AID1159580 (chemical genetic matrix, 2015):
About 2,000 (36%) of roughly 5,500 compounds were called active. Another 18% or so got no clear call; they are omitted. No stated cut-off is given here; in the data, active means normalized growth mostly below about 0.91 (no sharp cut-off); inconclusive means no clear call, values can overlap the other calls; inactive means mostly above about 0.92. Some of the results follow.

Experiment: chemical genetic growth profiling, strain panel (AID 1159580);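 further: tested at 20 µM; growth read once vehicle control cultures reached saturation at 30 °C; 1 = growth at the plate median or of vehicle wells; lower values mean less growth of the strain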
Conditions: growth OD

Measured: normalized growth

O=C(O)COc1ccc(Cl)cc1Cl
inactive: S. cerevisiae deletion strains, locus YJR043C, strain POL32, hits give low values 1.02 | S. cerevisiae deletion strains, locus YJR075W, strain HOC1, hits give low values 1.02 | S. cerevisiae deletion strains, locus YKL009W, strain mrt4, hits give low values 1.04 | S. cerevisiae deletion strains, locus YKL068W, hits give low values 1.01 | S. cerevisiae deletion strains, locus YKL085W, strain MDH1 (second series), hits give low values 1.01 | S. cerevisiae deletion strains, locus YKL085W, strain MDH1, hits give low values 1.01 | S. cerevisiae deletion strains, locus YKL160W, strain elf1, hits give low values 0.996 | S. cerevisiae deletion strains, locus YKL190W, strain CNB1, hits give low values 1.02 | S. cerevisiae deletion strains, locus YKR001C, strain vps1, hits give low values 1.04 | S. cerevisiae deletion strains, locus YKR026C, strain gcn3, hits give low values 0.988 | S. cerevisiae deletion strains, locus YKR091W, strain srl3, hits give low values 0.999 | S. cerevisiae deletion strains, locus YLL001W, strain dnm1, hits give low values 1 | S. cerevisiae deletion strains, locus YLL026W, hits give low values 0.988 | S. cerevisiae deletion strains, locus YLL041C, strain sdh2, hits give low values 0.995 | S. cerevisiae deletion strains, locus YLR027C, strain aat2, hits give low values 0.993 | S. cerevisiae deletion strains, locus YLR039C, strain RIC1, hits give low values 1.04 | S. cerevisiae deletion strains, locus YLR058C, strain SHM2, hits give low values 1.01 | S. cerevisiae deletion strains, locus YLR102C, strain apc9, hits give low values 1.03 | S. cerevisiae deletion strains, locus YLR221C, strain rsa3, hits give low values 0.989 | S. cerevisiae deletion strains, locus YLR258W, strain gsy2, hits give low values 0.994 | S. cerevisiae deletion strains, locus YLR262C, strain YPT6 (second series), hits give low values 0.996 | S. cerevisiae deletion strains, locus YLR262C, strain YPT6, hits give low values 1.08 | S. cerevisiae deletion strains, locus YLR268W, strain sec22, hits give low values 1.02 | S. cerevisiae deletion strains, locus YLR320W, strain mms22, hits give low values 0.991 | S. cerevisiae deletion strains, locus YLR330W, strain CHS5, hits give low values 1.01 | S. cerevisiae deletion strains, locus YLR342W, strain FKS1 (second series), hits give low values 1.03 | S. cerevisiae deletion strains, locus YLR342W, strain FKS1, hits give low values 1 | S. cerevisiae deletion strains, locus YLR357W, strain rsc2, hits give low values 0.989 | S. cerevisiae deletion strains, locus YLR370C, strain arc18, hits give low values 0.994 | S. cerevisiae deletion strains, locus YLR371W, strain rom2, hits give low values 1.03 | S. cerevisiae deletion strains, locus YLR384C, strain iki3, hits give low values 0.997 | S. cerevisiae deletion strains, locus YLR418C, strain cdc73, hits give low values 1.06 | S. cerevisiae deletion strains, locus YML016C, strain PPZ1, hits give low values 1.01 | S. cerevisiae deletion strains, locus YML032C, strain rad52, hits give low values 1.04 | S. cerevisiae deletion strains, locus YML120C, strain ndi1, hits give low values 0.989 | S. cerevisiae deletion strains, locus YML124C, strain tub3, hits give low values 1.02 | S. cerevisiae deletion strains, locus YMR058W, strain fet3, hits give low values 0.999 | S. cerevisiae deletion strains, locus YMR078C, strain ctf18, hits give low values 1.02 | S. cerevisiae deletion strains, locus YMR125W, strain sto1, hits give low values 0.993 | S. cerevisiae deletion strains, locus YMR129W, hits give low values 0.996 | S. cerevisiae deletion strains, locus YMR205C, strain PFK2, hits give low values 0.984 | S. cerevisiae deletion strains, locus YMR223W, strain ubp8, hits give low values 1.03 | S. cerevisiae deletion strains, locus YMR231W, strain pep5, hits give low values 0.992 | S. cerevisiae deletion strains, locus YMR263W, strain SAP30, hits give low values 1.01 | S. cerevisiae deletion strains, locus YMR307W, strain GAS1, hits give low values 1.04 | S. cerevisiae deletion strains, locus YNL067W, strain RPL9B, hits give low values 1.02 | S. cerevisiae deletion strains, locus YNL071W, strain lat1, hits give low values 1.01 | S. cerevisiae deletion strains, locus YNL128W, strain TEP1, hits give low values 1.02 | S. cerevisiae deletion strains, locus YNL153C, strain GIM3, hits give low values 0.993 | S. cerevisiae deletion strains, locus YNL209W, strain ssb2, hits give low values 1 | S. cerevisiae deletion strains, locus YNL233W, strain BNI4, hits give low values 1.03 | S. cerevisiae deletion strains, locus YNL248C, strain rpa49, hits give low values 0.989 | S. cerevisiae deletion strains, locus YNL250W, strain rad50, hits give low values 1.02 | S. cerevisiae deletion strains, locus YNL271C, strain bni1, hits give low values 1.02 | S. cerevisiae deletion strains, locus YNL298W, strain CLA4, hits give low values 1.04 | S. cerevisiae deletion strains, locus YNL307C, strain MCK1, hits give low values 1.03 | S. cerevisiae deletion strains, locus YNL322C, strain KRE1 (second series), hits give low values 0.994 | S. cerevisiae deletion strains, locus YNL322C, strain KRE1, hits give low values 1.01 | S. cerevisiae deletion strains, locus YNR049C, strain mso1, hits give low values 0.993 | S. cerevisiae deletion strains, locus YNR052C, strain pop2, hits give low values 1.03 | S. cerevisiae deletion strains, locus YOL006C, strain TOP1, hits give low values 1.08 | S. cerevisiae deletion strains, locus YOL012C, strain htz1 1.3 | S. cerevisiae deletion strains, locus YOL147C, strain pex11, hits give low values 1.02 | S. cerevisiae deletion strains, locus YOR001W, strain rrp6, hits give low values 0.993 | S. cerevisiae deletion strains, locus YOR061W, strain CKA2, hits give low values 1.01 | S. cerevisiae deletion strains, locus YOR069W, strain VPS5, hits give low values 1.01 | S. cerevisiae deletion strains, locus YOR070C, strain gyp1, hits give low values 1 | S. cerevisiae deletion strains, locus YOR080W, strain dia2, hits give low values 0.996 | S. cerevisiae deletion strains, locus YOR083W, strain WHI5, hits give low values 0.998 | S. cerevisiae deletion strains, locus YOR106W, strain vam3, hits give low values 0.994 | S. cerevisiae deletion strains, locus YOR136W, strain idh2, hits give low values 1.02 | S. cerevisiae deletion strains, locus YOR144C, strain elg1, hits give low values 1.02 | S. cerevisiae deletion strains, locus YOR184W, strain ser1, hits give low values 1.03 | S. cerevisiae deletion strains, locus YOR265W, strain rbl2, hits give low values 0.992 | S. cerevisiae deletion strains, locus YOR270C, strain vph1, hits give low values 1.01 | S. cerevisiae deletion strains, locus YOR290C, strain snf2, hits give low values 1 | S. cerevisiae deletion strains, locus YOR316C, strain cot1, hits give low values 1.03 | S. cerevisiae deletion strains, locus YPL051W, strain arl3, hits give low values 0.993 | S. cerevisiae deletion strains, locus YPL055C, strain LGE1, hits give low values 1.03 | S. cerevisiae deletion strains, locus YPL078C, strain atp4, hits give low values 0.999 | S. cerevisiae deletion strains, locus YPL106C, strain sse1, hits give low values 0.983 | S. cerevisiae deletion strains, locus YPL240C, strain hsp82, hits give low values 0.993 | S. cerevisiae deletion strains, locus YPL241C, strain CIN2, hits give low values 1.01 | S. cerevisiae deletion strains, locus YPR119W, strain clb2, hits give low values 1.01 | S. cerevisiae deletion strains, locus YPR141C, strain kar3, hits give low values 1.03 | S. cerevisiae deletion strains, locus YPR163C, strain tif3, hits give low values 1.02 | S. cerevisiae deletion strains, locus YPR167C, strain met16, hits give low values 1.03 | S. cerevisiae deletion strains, strain wtn01, hits give low values 1.02 | S. cerevisiae strains, strain wild type, hits give low values 1.01
